Laboratory results as given in PubChem BioAssay AID1159580 (chemical genetic matrix, 2015).
“And” between values parts separate entries of the source, which are not always exact repeats. Equal entries are not always repeated. About 2,000 (36%) of roughly 5,500 compounds were called active. Inconclusive results (about 18%) are left out. Rule as the data show it: active = normalized growth mostly below about 0.91 (no sharp cut-off); inconclusive = no clear call, values can overlap the other calls; inactive = mostly above about 0.92. This is one part of the list.

Experiment: chemical genetic growth profiling, strain panel (AID 1159580);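 also: tested at 20 µM; growth read once vehicle control cultures reached saturation at 30 °C; 1 = growth at the plate median or of vehicle wells; lower values mean less growth of the strain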
Details: S. cerevisiae deletion strains, growth OD

Measured: normalized growth

CN(C)[C@@H]1C(=O)C(C(N)=O)=C(O)[C@@]2(O)C(=O)C3=C(O)c4c(O)ccc(Cl)c4[C@@H](O)[C@H]3C[C@@H]12
inactive: locus YAL013W, strain DEP1, active compounds read low 1 | locus YAL021C, strain ccr4, active compounds read low 0.971 | locus YAL026C, strain drs2, active compounds read low 1 | locus YAL030W, strain snc1, active compounds read low 0.984 | locus YBL061C, strain skt5, active compounds read low 0.98 | locus YBR009C, strain hhf1, active compounds read low 1.04 | locus YBR021W, strain FUR4, active compounds read low 0.945 | locus YBR023C, strain chs3, active compounds read low 0.982 | locus YBR171W, strain sec66, active compounds read low 0.978 | locus YBR229C, strain ROT2, active compounds read low 1 | locus YBR231C, strain swc5, active compounds read low 0.991 | locus YBR279W, strain paf1, active compounds read low 0.994 | locus YCL011C, strain gbp2, active compounds read low 1.06 | locus YCL016C, strain dcc1, active compounds read low 0.964 | locus YCL029C, strain bik1, active compounds read low 0.992 | locus YCL061C, strain MRC1, active compounds read low 0.992 | locus YCL069W, strain vba3, active compounds read low 0.997 | locus YCR088W, strain abp1, active compounds read low 0.993 | locus YDL005C, strain med2, active compounds read low 0.983 | locus YDL035C, strain GPR1, active compounds read low 1.01 | locus YDL040C, strain nat1, active compounds read low 0.992 | locus YDL074C, strain BRE1, active compounds read low 0.994 | locus YDL101C, strain DUN1, active compounds read low 1 | locus YDL134C, strain PPH21, active compounds read low 1 | locus YDL185W, strain tfp1, active compounds read low 0.984 | locus YDL192W, strain arf1, active compounds read low 0.982 | locus YDR001C, strain nth1, active compounds read low 0.977 | locus YDR069C, strain doa4, active compounds read low 0.969 | locus YDR101C, strain arx1, active compounds read low 0.999 | locus YDR137W, strain rgp1, active compounds read low 0.921 | locus YDR159W, strain sac3, active compounds read low 1.06 | locus YDR162C, strain NBP2, active compounds read low 1.02 | locus YDR195W, strain ref2 1 | locus YDR297W, strain sur2, active compounds read low 0.979 | locus YDR318W, strain mcm21, active compounds read low 0.997 | locus YDR334W, strain swr1, active compounds read low 0.95 | locus YDR335W, strain msn5, active compounds read low 0.98 | locus YDR388W, active compounds read low 0.983 | locus YDR392W, strain spt3, active compounds read low 0.854 | locus YDR502C, strain sam2, active compounds read low 0.981 | locus YEL003W, strain gim4, active compounds read low 0.98 | locus YEL037C, strain rad23, active compounds read low 0.99 | locus YEL061C, strain CIN8 (second series), active compounds read low 0.988 | locus YEL061C, strain CIN8, active compounds read low 1 | locus YER015W, strain faa2, active compounds read low 0.988 | locus YER016W, strain bim1, active compounds read low 0.994 | locus YER110C, active compounds read low 0.98 | locus YER111C, strain swi4, active compounds read low 0.994 | locus YER155C, strain BEM2 (second series), active compounds read low 0.932 | locus YER155C, strain BEM2, active compounds read low 1.01 | locus YER167W, strain BCK2, active compounds read low 1.01 | locus YFR010W, strain ubp6, active compounds read low 0.991 | locus YGL078C, strain dbp3, active compounds read low 0.988 | locus YGL086W, strain mad1, active compounds read low 0.986 | locus YGL167C, strain pmr1, active compounds read low 0.988 | locus YGL173C, strain kem1, active compounds read low 0.985 | locus YGL227W, strain vid30, active compounds read low 0.982 | locus YGL240W, strain doc1, active compounds read low 0.95 | locus YGL248W, strain PDE1, active compounds read low 0.988 | locus YGL253W, strain hxk2, active compounds read low 0.981 | locus YGR078C, strain PAC10, active compounds read low 0.989 | locus YGR135W, strain pre9, active compounds read low 0.974 | locus YGR252W, strain gcn5, active compounds read low 0.879 | locus YHR013C, strain ard1, active compounds read low 0.973 | locus YHR027C, strain rpn1, active compounds read low 0.965 | locus YHR030C, strain SLT2, active compounds read low 1 and 1.02 | locus YHR079C, strain IRE1 (second series), active compounds read low 0.976 | locus YHR079C, strain IRE1, active compounds read low 1.04 | locus YHR094C, strain hxt1, active compounds read low 0.981 | locus YHR129C, strain ARP1, active compounds read low 1.01 | locus YHR142W, strain chs7, active compounds read low 0.981 | locus YHR200W, strain rpn10, active compounds read low 0.987 | locus YIL066C, strain RNR3, active compounds read low 1.01 | locus YIL073C, strain SPO22, active compounds read low 0.992 | locus YIL125W, strain kgd1, active compounds read low 0.983 | locus YIR030C, strain dcg1, active compounds read low 0.98 | locus YJL092W, strain hpr5, active compounds read low 0.987 | locus YJL095W, strain BCK1 (second series), active compounds read low 0.98 | locus YJL095W, strain BCK1, active compounds read low 0.998 and 1.03 | locus YJL115W, strain asf1, active compounds read low 0.98 | locus YJL129C, strain trk1, active compounds read low 0.984 | locus YJL134W, strain LCB3, active compounds read low 1 | locus YJL154C, strain vps35, active compounds read low 0.976 | locus YJL164C, strain tpk1, active compounds read low 1 | locus YJL166W, strain qcr8, active compounds read low 0.93 | locus YJL168C, strain set2, active compounds read low 0.983 | locus YJL187C, strain SWE1 (second series), active compounds read low 0.995 | locus YJL187C, strain SWE1, active compounds read low 0.988 | locus YJR043C, strain POL32, active compounds read low 0.984 | locus YJR066W, strain TOR1, active compounds read low 0.97 | locus YKL009W, strain mrt4, active compounds read low 1 | locus YKL068W, active compounds read low 0.986 | locus YKL085W, strain MDH1 (second series), active compounds read low 0.975 | locus YKL085W, strain MDH1, active compounds read low 0.975 | locus YKL160W, strain elf1, active compounds read low 0.93 | locus YKL190W, strain CNB1, active compounds read low 1 | locus YKR001C, strain vps1, active compounds read low 0.976 | locus YKR026C, strain gcn3, active compounds read low 0.998 | locus YKR091W, strain srl3, active compounds read low 0.98 | locus YLL001W, strain dnm1, active compounds read low 0.921 | locus YLL026W, active compounds read low 0.983 | locus YLL041C, strain sdh2, active compounds read low 0.993 | locus YLR027C, strain aat2, active compounds read low 1.01 | locus YLR039C, strain RIC1, active compounds read low 0.995 | locus YLR058C, strain SHM2, active compounds read low 0.998 | locus YLR102C, strain apc9, active compounds read low 0.981 | locus YLR113W, strain HOG1, active compounds read low 1.03 | locus YLR221C, strain rsa3, active compounds read low 0.956 | locus YLR258W, strain gsy2, active compounds read low 0.992 | locus YLR262C, strain YPT6 (second series), active compounds read low 0.938 | locus YLR262C, strain YPT6, active compounds read low 1.01 | locus YLR268W, strain sec22, active compounds read low 0.954 | locus YLR320W, strain mms22, active compounds read low 0.947 | locus YLR330W, strain CHS5, active compounds read low 1.01 | locus YLR342W, strain FKS1 (second series), active compounds read low 0.952 | locus YLR342W, strain FKS1, active compounds read low 0.99 | locus YLR357W, strain rsc2, active compounds read low 0.93 | locus YLR370C, strain arc18, active compounds read low 0.979 | locus YLR371W, strain rom2, active compounds read low 0.976 | locus YLR384C, strain iki3, active compounds read low 0.975 | locus YLR418C, strain cdc73, active compounds read low 0.939 | locus YML016C, strain PPZ1, active compounds read low 0.999 | locus YML032C, strain rad52, active compounds read low 0.988 | locus YML120C, strain ndi1, active compounds read low 0.928 | locus YML124C, strain tub3, active compounds read low 0.982 | locus YMR058W, strain fet3, active compounds read low 0.934 | locus YMR078C, strain ctf18, active compounds read low 0.982 | locus YMR125W, strain sto1, active compounds read low 0.918 | locus YMR129W, active compounds read low 0.989 | locus YMR205C, strain PFK2, active compounds read low 0.938 | locus YMR223W, strain ubp8, active compounds read low 0.977 | locus YMR231W, strain pep5, active compounds read low 0.991 | locus YMR307W, strain GAS1, active compounds read low 1.02 | locus YNL067W, strain RPL9B, active compounds read low 0.997 | locus YNL071W, strain lat1, active compounds read low 0.992 | locus YNL128W, strain TEP1, active compounds read low 1.01 | locus YNL183C, strain NPR1, active compounds read low 0.966 | locus YNL209W, strain ssb2, active compounds read low 0.975 | locus YNL233W, strain BNI4, active compounds read low 0.993 | locus YNL248C, strain rpa49, active compounds read low 0.956 | locus YNL250W, strain rad50, active compounds read low 0.99 | locus YNL271C, strain bni1, active compounds read low 0.983 | locus YNL298W, strain CLA4, active compounds read low 0.993 | locus YNL307C, strain MCK1, active compounds read low 0.994 | locus YNL322C, strain KRE1 (second series), active compounds read low 0.98 | locus YNL322C, strain KRE1, active compounds read low 0.999 | locus YNR049C, strain mso1, active compounds read low 0.978 | locus YNR052C, strain pop2, active compounds read low 0.998 | locus YOL012C, strain htz1 0.761 | locus YOL147C, strain pex11, active compounds read low 0.983 | locus YOR001W, strain rrp6, active compounds read low 1.05 | locus YOR061W, strain CKA2, active compounds read low 1 | locus YOR069W, strain VPS5, active compounds read low 1 | locus YOR070C, strain gyp1, active compounds read low 1.01 | locus YOR080W, strain dia2, active compounds read low 0.981 | locus YOR083W, strain WHI5, active compounds read low 0.941 | locus YOR106W, strain vam3, active compounds read low 0.942 | locus YOR136W, strain idh2, active compounds read low 0.979 | locus YOR144C, strain elg1, active compounds read low 0.986 | locus YOR184W, strain ser1, active compounds read low 0.995 | locus YOR231W, strain MKK1, active compounds read low 1.04 | locus YOR265W, strain rbl2, active compounds read low 0.982 | locus YOR270C, strain vph1, active compounds read low 0.966 | locus YOR290C, strain snf2, active compounds read low 0.958 | locus YOR316C, strain cot1, active compounds read low 0.982 | locus YPL051W, strain arl3, active compounds read low 0.973 | locus YPL055C, strain LGE1, active compounds read low 0.992 | locus YPL078C, strain atp4, active compounds read low 0.934 | locus YPL106C, strain sse1, active compounds read low 0.911 | locus YPL240C, strain hsp82, active compounds read low 0.993 | locus YPL256C, strain CLN2, active compounds read low 1.02 | locus YPR119W, strain clb2, active compounds read low 0.983 | locus YPR141C, strain kar3, active compounds read low 0.981 | locus YPR163C, strain tif3, active compounds read low 0.98 | locus YPR167C, strain met16, active compounds read low 0.985 | strain wtn01, active compounds read low 0.955
